# Test results: PubChem BioAssay AID602413 (Johns Hopkins Ion Channel Center, 2012)
# About 150 (12%) of roughly 1,200 compounds were called active.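 The calls were made as follows: active = ratio at least 3 SD above the weak peptide control, stable starting fluorescence, no direct agonism earlier; inactive = the rest.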 Not all results are given here.
# Target: Mas-related G-protein coupled receptor member X1 (Homo sapiens) (UniProt Q96LB2)
# Assay: MrgX1 positive allosteric modulators, duplicate retest, confirmation, HEK293 cells, Fluo-4 calcium flux (AID 602413);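 also: compound followed by low BAM8-22 agonist challenge near EC20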
# Details: MrgX1-HEK293, Fluo-4 calcium fluorescence, FDSS, at 10 µM; stronger effect = higher value
# Mas-related G-protein coupled receptor member X1 (Homo sapiens), sequence (Q96LB2 whole entry, looked up): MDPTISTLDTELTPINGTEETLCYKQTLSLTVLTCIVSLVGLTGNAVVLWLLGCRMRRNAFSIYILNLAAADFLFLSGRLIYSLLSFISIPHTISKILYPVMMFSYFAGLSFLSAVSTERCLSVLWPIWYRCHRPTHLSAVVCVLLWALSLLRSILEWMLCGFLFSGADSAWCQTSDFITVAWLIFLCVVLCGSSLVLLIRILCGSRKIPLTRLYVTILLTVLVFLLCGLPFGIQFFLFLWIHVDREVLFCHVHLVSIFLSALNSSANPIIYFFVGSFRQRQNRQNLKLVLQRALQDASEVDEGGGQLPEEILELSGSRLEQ
row,SMILES,activation (ratio percentage)
1,Cc1ccc(N/C(N)=N/c2nc(C(F)(F)F)cc(C(F)(F)F)n2)cc1,inactive
2,Cc1nonc1C1CCCN1Cc1nc(-c2ccc(F)cc2F)oc1C (centres undefined),inactive
3,Cc1cccc(Cn2cnc3c(N)c(C)c(C)cc32)c1,inactive
4,CC(C)CC(=O)N/C(N)=N/c1nc2ccccc2s1,inactive
5,Fc1cccc(Cl)c1COc1ccc(-c2nnco2)cc1,inactive
6,Cc1occc1C(=O)Nc1nnc(-c2ccncc2)s1,inactive
7,Cc1cc2ncn(CCCCOc3ccccc3)c2cc1C,inactive
8,CCOc1ccc2nc(/N=C/c3nc(-c4ccccc4)oc3O)sc2c1,inactive
9,CC(C)CNc1ncnc2c1cnn2Cc1ccc(Cl)cc1,inactive
10,Cc1c(C(=O)N2CCCc3ccccc32)sc2nc(-c3ccccc3)cn12,inactive
11,O=C1C(Cc2ccc(O)cc2)NC(=S)N1Cc1ccccc1 (centres undefined),inactive
12,Cc1cccc(NC(=O)C(C)N2C(=O)C3C4CC(C(Br)C4Br)C3C2=O)c1 (centres undefined),11.6% (active)
13,COc1cc(C(F)(F)F)nc2c(Br)c(C(C)(C)C)nn12,inactive
14,Cc1nc2ccccc2cc1OCc1ccc(F)cc1,inactive
15,O=C(COC(=O)c1ccc(NS(=O)(=O)c2cccs2)cc1O)Nc1ccc(F)cc1,inactive
16,COC(=O)Cc1cc(=O)n(-c2nc3ccccc3s2)[nH]1,inactive
17,OCCn1c(-c2ccccc2)csc1=Nc1ccccc1,inactive
18,COc1cccc(-c2cnc(OC(C)(C)C)nc2OC(C)(C)C)c1,inactive
19,CCc1ccc(N(CC(=O)Nc2sc3c(c2C(=O)OC)CCCC3)S(C)(=O)=O)cc1,inactive
20,CCOC(=O)N1CCN(C(=O)COCc2cc(-c3ccc4c(c3)OCO4)on2)CC1,inactive

row,SMILES,activation (ratio percentage)
1,CCN(c1cccc(C)c1)S(=O)(=O)c1ccc(-c2coc(C)n2)cc1,inactive
2,Cc1ccc(S(=O)(=O)N(C)c2nc3ccccc3n3c(C(C)C)nnc23)cc1,27.8% (active)
3,O=C(Nc1ccccc1N1CCOCC1)c1csc2c1CCCC2,inactive
4,Cc1ccnc(NC(=O)C(C)N2C(=O)c3ccccc3C2=O)c1 (centres undefined),inactive
5,CC1(C)CC2CC(C)(CN2c2ncnc3ccc(Br)cc23)C1 (centres undefined),29.4% (active)
6,NC(=O)c1c(Nc2nc3c(F)cccc3s2)sc2c1CCCC2,15.4% (active)
7,COc1cc(C)c(C)cc1S(=O)(=O)N1CCCc2ccccc21,12.4% (active)
8,CCOCc1nnc(NC(=O)CCC2CCCCC2)s1,inactive
9,COC(=O)Cn1c(O)c(N=NC(=O)OC)c2ccccc21,inactive
10,CCOc1ccc(C2=CC(c3ccccc3)n3ncnc3N2)cc1 (centres undefined),inactive
11,COc1ccc(-c2cc(C(F)(F)F)nc(S(C)(=O)=O)n2)cc1OC,inactive
12,COc1ccc(C2SCCN2S(=O)(=O)c2ccccc2)cc1OC (centres undefined),inactive
13,COc1ccc(NC(=O)c2cc(-c3ccc(C)o3)nc3ccccc23)cc1,inactive
14,Cc1ccc(-n2cnc3ncnc(-c4ccccc4)c32)cc1,inactive
15,Cc1ccc2c(C)c(C(=O)N(C)CCC3CCCCO3)oc2c1C (centres undefined),inactive
16,O=C(Nc1ccccc1N1CCCCC1)c1ccc2nccnc2c1,11.5% (active)
17,CC(=O)N1c2ccc(S(=O)(=O)N3CCCC(C(=O)Nc4cccc(Cl)c4)C3)cc2CC1C (centres undefined),inactive
18,Cc1c(C(=O)N2CCN(c3ccc(F)cc3)CC2)oc2c1C(=O)CCC2,inactive
19,Brc1ccccc1C1Nc2cccc3cccc(c23)N1,inactive
20,O=C(c1ccc(OC2CCN(C(=O)c3cccnc3)CC2)cc1)N1CCCCCC1,inactive

row,SMILES,activation (ratio percentage)
1,Cc1ccc(OC(=O)c2cc3ccccc3o2)cc1,inactive
2,Cc1ccc2nc(Nc3ccccc3)cc(C)c2c1,inactive
3,COCCNC(=O)C1CCN(S(=O)(=O)c2ccc3c(c2)OCCO3)CC1,inactive
4,COC(=O)c1c(NC(=O)CN(c2ccc(C)c(C)c2)S(C)(=O)=O)sc2c1CCCC2,inactive
5,Nc1ccc(Oc2ccc(Cl)cc2)cc1,inactive
6,COc1ccc(Nc2nnc(C)c3ccccc23)cc1,inactive
7,O=C(c1cccc(S(=O)(=O)Nc2ccccc2Cl)c1)N1CCN(C(=O)c2ccco2)CC1,inactive
8,O=C(Nc1nc2c(F)cc(F)cc2s1)C1COc2ccccc2O1 (centres undefined),inactive
9,O=C(Nc1cccc(Cl)c1)c1cncn1-c1ccc(F)cc1,inactive
10,CN1/C(=C\C=C2\N=C(c3ccc(F)cc3)OC2=O)C(C)(C)c2ccccc21,inactive
11,COc1ccc(OC)c(Nc2nc3ccccc3n3cnnc23)c1,inactive
12,COc1ccc(Cc2nc(-c3ccccn3)no2)cc1OC,inactive
13,Cc1nn(C(=O)c2ccoc2C)c(N)c1-c1ccccc1,inactive
14,Nc1cc(OC(=O)c2ccccc2Br)nn1S(=O)(=O)c1ccccc1,inactive
15,COc1ccc(C(=O)NC(=S)NC2CCCCC2)cc1,inactive
16,Cc1ccc2c(c1)c1ncnc(N3CCc4ccccc4C3)c1n2C,inactive
17,CCC(C)Sc1nc(C)nc2c1c(=O)n(C)c(=O)n2C (centres undefined),inactive
18,O=C(Oc1ccc(C(=S)N2CCOCC2)cc1)c1ccc(F)cc1,inactive
19,CCOc1ccc(NC(=O)N2CC=C(n3c(=O)[nH]c4ccccc43)CC2)cc1,inactive
